Measured values from the supplement of paper PMC12067093, “Discovery and optimisation of a covalent ligand for TRIM25 and its application to targeted protein ubiquitination” (Chemical Science, 2025).
Targets with the largest changes are over-represented here; the source holds about 21,000 in all.

Compound: CC1Cc2ccccc2N1C(=O)C1CCCN(C1)C(=O)CCl (mixture of isomers) [TRIM25 ligand 11 (diastereomer mixture)]
Experiment: probe-labelled cysteine peptide fold change vs DMSO (competition) (log2 fold change); higher = less target engagement (more negative = stronger competition)
Conditions: 10 µM; THP-1; incubation time: 4 h
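Further: competitive chemoproteomic profiling in live THP-1 cells with an iodoacetamide desthiobiotin (IA-DTB) probe, comparing probe-labelled peptide intensities in compound-treated cells against DMSO-treated controls.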

Sequence of UniProt Q9UJW0 (Q9UJW0 whole entry, looked up): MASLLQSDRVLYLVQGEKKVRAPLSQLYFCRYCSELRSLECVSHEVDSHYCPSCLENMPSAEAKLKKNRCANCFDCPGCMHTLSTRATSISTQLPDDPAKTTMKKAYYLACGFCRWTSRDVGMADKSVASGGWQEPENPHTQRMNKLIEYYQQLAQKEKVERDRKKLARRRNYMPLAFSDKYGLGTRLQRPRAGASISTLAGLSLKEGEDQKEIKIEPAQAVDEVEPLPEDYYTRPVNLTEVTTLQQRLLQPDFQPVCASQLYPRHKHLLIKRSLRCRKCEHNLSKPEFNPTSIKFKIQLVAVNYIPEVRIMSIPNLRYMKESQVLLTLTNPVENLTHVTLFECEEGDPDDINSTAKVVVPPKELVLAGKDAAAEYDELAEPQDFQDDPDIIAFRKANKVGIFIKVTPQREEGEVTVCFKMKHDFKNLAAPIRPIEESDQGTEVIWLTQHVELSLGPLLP
Sequence of UniProt Q9NY93 (Q9NY93 whole entry, looked up): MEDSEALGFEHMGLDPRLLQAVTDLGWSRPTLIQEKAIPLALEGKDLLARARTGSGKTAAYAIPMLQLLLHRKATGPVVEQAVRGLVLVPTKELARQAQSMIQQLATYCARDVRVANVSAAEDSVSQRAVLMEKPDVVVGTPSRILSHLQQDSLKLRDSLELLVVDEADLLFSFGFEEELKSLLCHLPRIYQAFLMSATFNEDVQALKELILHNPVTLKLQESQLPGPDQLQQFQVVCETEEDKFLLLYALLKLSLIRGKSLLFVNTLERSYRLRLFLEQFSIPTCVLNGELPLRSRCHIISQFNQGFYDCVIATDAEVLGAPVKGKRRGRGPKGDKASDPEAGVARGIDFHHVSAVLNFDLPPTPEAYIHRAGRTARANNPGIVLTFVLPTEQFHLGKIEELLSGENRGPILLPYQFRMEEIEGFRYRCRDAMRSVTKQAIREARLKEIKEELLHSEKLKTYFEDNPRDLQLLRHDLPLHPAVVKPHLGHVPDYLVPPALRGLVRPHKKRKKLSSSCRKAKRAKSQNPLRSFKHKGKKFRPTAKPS
Sequence of UniProt Q6PI48 (Q6PI48 whole entry, looked up): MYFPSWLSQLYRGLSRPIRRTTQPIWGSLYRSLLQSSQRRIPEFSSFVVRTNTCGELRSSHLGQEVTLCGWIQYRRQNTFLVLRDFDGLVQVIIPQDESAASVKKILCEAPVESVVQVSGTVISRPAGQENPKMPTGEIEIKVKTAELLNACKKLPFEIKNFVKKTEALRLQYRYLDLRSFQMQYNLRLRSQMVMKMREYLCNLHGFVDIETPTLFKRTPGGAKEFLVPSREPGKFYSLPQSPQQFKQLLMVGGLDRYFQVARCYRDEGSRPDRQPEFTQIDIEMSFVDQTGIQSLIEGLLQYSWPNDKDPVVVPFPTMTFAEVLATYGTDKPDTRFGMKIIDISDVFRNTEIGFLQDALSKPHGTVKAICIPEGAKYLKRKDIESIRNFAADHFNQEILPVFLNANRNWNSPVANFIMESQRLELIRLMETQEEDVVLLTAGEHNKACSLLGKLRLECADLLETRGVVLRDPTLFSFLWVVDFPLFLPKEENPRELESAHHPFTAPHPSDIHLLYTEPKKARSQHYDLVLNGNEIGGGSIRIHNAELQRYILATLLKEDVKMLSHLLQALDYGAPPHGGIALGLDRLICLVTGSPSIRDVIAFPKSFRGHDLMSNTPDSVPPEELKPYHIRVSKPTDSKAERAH
Sequence of UniProt Q9UBR2 (Q9UBR2 whole entry, looked up): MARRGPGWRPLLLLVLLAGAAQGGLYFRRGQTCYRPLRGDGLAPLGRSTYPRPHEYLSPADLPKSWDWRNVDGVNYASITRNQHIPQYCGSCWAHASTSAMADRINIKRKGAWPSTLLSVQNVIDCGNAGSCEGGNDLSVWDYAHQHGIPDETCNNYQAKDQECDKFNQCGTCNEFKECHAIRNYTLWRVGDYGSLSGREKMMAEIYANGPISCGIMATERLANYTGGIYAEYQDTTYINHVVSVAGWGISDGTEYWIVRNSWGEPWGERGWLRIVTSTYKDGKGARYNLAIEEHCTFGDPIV
Sequence of UniProt Q8TBM8 (Q8TBM8 whole entry, looked up): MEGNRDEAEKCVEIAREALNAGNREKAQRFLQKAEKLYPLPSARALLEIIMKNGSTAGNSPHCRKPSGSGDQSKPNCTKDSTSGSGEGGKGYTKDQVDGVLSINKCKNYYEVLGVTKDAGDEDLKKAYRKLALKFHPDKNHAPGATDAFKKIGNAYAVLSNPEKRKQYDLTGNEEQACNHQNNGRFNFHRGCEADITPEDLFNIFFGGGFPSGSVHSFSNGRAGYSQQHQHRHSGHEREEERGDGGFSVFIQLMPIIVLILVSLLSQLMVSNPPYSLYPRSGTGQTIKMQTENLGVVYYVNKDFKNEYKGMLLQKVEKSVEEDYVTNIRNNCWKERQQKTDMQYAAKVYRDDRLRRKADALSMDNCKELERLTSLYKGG
Sequence of UniProt O00429 (O00429 whole entry, looked up): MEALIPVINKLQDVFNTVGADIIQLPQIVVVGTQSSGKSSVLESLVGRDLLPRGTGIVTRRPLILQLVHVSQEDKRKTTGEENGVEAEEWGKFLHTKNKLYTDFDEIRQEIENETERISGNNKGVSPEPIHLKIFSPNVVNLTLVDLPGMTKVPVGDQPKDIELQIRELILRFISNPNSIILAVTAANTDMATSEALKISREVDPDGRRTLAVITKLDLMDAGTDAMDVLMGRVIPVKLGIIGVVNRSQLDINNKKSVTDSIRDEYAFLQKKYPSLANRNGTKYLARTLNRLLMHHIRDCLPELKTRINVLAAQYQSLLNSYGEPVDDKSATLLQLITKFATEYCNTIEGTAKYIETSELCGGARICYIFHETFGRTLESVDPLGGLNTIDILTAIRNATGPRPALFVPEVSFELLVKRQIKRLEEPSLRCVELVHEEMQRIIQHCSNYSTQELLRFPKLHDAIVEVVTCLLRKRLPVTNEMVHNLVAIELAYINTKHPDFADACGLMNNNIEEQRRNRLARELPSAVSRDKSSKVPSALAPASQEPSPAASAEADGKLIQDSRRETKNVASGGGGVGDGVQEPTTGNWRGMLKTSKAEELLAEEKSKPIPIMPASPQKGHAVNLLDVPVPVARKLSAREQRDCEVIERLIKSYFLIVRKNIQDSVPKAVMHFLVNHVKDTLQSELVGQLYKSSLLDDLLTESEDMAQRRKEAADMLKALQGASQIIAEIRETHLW
Sequence of UniProt Q96G46 (Q96G46 whole entry, looked up): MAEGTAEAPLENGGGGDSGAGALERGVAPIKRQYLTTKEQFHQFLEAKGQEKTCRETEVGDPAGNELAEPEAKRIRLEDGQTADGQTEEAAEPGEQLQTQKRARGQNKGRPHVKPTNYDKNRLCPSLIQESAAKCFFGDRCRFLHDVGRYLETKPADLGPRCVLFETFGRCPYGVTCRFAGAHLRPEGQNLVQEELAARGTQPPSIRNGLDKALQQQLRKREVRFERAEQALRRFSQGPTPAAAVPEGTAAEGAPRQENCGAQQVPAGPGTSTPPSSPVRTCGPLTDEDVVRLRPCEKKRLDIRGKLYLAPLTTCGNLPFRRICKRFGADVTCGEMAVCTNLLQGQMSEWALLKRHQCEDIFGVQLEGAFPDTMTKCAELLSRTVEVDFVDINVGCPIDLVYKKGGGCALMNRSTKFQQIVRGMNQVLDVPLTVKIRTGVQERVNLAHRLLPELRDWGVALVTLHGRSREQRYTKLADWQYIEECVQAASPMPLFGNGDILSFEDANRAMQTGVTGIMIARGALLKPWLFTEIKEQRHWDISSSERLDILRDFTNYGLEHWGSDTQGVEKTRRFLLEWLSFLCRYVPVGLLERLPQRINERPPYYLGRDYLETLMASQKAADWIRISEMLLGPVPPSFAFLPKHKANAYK
Sequence of UniProt Q5QP82 (Q5QP82 whole entry, looked up): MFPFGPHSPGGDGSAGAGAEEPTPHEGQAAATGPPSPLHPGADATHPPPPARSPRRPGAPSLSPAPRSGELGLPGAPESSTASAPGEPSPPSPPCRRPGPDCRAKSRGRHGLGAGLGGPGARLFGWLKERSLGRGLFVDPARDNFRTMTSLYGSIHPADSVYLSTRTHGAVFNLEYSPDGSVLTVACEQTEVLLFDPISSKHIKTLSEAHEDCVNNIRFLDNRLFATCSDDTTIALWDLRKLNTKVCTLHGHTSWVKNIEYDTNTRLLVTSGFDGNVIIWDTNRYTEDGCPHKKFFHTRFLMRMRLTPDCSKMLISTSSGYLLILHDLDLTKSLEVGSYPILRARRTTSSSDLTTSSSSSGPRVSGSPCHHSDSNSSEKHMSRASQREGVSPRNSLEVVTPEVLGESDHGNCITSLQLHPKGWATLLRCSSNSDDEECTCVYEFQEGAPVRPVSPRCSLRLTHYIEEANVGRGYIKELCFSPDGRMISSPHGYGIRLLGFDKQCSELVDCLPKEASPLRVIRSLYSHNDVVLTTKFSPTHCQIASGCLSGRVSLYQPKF
Sequence of UniProt Q96SD1 (Q96SD1 whole entry, looked up): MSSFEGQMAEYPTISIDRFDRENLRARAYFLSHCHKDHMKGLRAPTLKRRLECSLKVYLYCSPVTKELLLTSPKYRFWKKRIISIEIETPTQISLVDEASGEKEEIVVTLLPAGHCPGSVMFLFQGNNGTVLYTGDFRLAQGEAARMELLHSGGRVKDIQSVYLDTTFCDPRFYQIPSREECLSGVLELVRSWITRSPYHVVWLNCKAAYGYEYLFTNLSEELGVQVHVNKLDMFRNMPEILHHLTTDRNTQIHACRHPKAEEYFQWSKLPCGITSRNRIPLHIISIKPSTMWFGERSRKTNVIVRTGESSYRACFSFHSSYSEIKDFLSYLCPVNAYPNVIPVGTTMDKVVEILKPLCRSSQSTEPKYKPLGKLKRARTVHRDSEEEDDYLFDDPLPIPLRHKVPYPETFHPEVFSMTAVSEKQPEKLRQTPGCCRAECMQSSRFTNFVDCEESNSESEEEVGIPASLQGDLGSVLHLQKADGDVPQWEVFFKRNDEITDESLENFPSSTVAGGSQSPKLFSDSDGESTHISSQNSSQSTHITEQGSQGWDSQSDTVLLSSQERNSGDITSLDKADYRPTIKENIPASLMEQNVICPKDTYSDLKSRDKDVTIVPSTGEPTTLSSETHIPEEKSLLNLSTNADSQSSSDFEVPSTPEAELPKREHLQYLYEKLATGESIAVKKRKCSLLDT

Target	probe-labelled cysteine peptide fold change
DIP2B_Q9P265_1282_TCVVVAEERPR<|>DIP2C_Q9Y2E4_1263_TCVVVAEERPR (UniProt Q9Y2E4+Q9P265)	0.0276
CTSH_P09668_272_TGIYSSTSCHK (UniProt P09668)	0.223
DDX3X_O00571_128_WCDKSDEDDWSK (UniProt O00571)	-0.422
DLEC1_Q9Y238_256_LEDSCR (UniProt Q9Y238)	0.892
DOP1B_Q9Y3R5_70_LAQCLHPALPSGVHLK (UniProt Q9Y3R5)	0.262
DENND3_A2RUS2_1094_DTSTSFLAFQLLPEEEQLWAACAGR (UniProt A2RUS2)	1.22
DNMT1_P26358_580_HAQFVVEQVESYDEAGDSDEQPIFLTPCMR (UniProt P26358)	0.0642
DCP1A_Q9NPI6_39_QHDPYITSIADLTGQVALYTFCPK (UniProt Q9NPI6)	0.179
DLGAP5_Q15398_129_YRPDMPCFLLSNQNAVK (UniProt Q15398)	-0.299
CRYL1_Q9Y2S2_141_QCIVAHPVNPPYYIPLVELVPHPETAPTTVDR (UniProt Q9Y2S2)	0.0328
DHRS9_Q9BPW9_60_GFHVIAACLTESGSTALK (UniProt Q9BPW9)	0.105
DIAPH1_O60610_1227_AGCAVTSLLASELTK (UniProt O60610)	-0.0516
DDX42_Q86XP3_333_ELEPGDGPIAVIVCPTR (UniProt Q86XP3)	0.0933
DUS3L_Q96G46_358_RHQCEDIFGVQLEGAFPDTMTK (UniProt Q96G46)	0.0341
CTR9_Q6PD62_196_TNPGCPAEVR (UniProt Q6PD62)	-0.0355
DDX60L_Q5H9U9_502_CHVDEQSR (UniProt Q5H9U9)	-0.013
DHX37_Q8IY37_616_LCVVATNVAETSLTIPGIK (UniProt Q8IY37)	-0.0366
DIDO1_Q9BTC0_455_CGAQAGIK (UniProt Q9BTC0)	-0.117
DPYSL2_Q16555_439_THNSSLEYNIFEGMECR (UniProt Q16555)	0.0805
CPNE2_Q96FN4_265_DSVPLEFECINPK (UniProt Q96FN4)	-0.22

Target	probe-labelled cysteine peptide fold change
CTSZ_Q9UBR2_179_ECHAIR (UniProt Q9UBR2)	-0.116
DARS2_Q6PI48_202_MREYLCNLHGFVDIETPTLFKR (UniProt Q6PI48)	-0.272
CTNNBL1_Q8WYA6_370_VLDHAMIGPEGTDNCHK (UniProt Q8WYA6)	-0.0184
CRYBG1_Q9Y4K1_581+609_EVQLPTCHSNEPEVVSVASCAPPQEEVLGNEHSHCTAELAAK (UniProt Q9Y4K1)	0.00451
DNAJB14_Q8TBM8_77_KPSGSGDQSKPNCTK (UniProt Q8TBM8)	-0.262
DOK3_Q7L591_133_LADCVSVLPADGESCPR (UniProt Q7L591)	0.0537
DPP8_Q6V1X1_611_LSSPEDDPTCK (UniProt Q6V1X1)	0.0995
CUL4B_Q13620_297_CWQNHCR (UniProt Q13620)	0.0567
DCAF10_Q5QP82_213_TLSEAHEDCVNNIR (UniProt Q5QP82)	0.0726
DNM1L_O00429_300_LLMHHIRDCLPELK (UniProt O00429)	-0.355
DMXL2_Q8TDJ6_62_HGNIQVSCVECSNQQGR (UniProt Q8TDJ6)	-0.159
DCTPP1_Q9H773_110_CRVDLPLAVLSK (UniProt Q9H773)	-0.361
DHX15_O43143_774_IAPQYYDMSNFPQCEAKR (UniProt O43143)	-0.432
DCLRE1C_Q96SD1_34_AYFLSHCHK (UniProt Q96SD1)	0.0604
DCTN4_Q9UJW0_280_CEHNLSKPEFNPTSIK (UniProt Q9UJW0)	0.246
DHX30_Q7L2E3_286_LSTLTLLWPCPMTFVAK (UniProt Q7L2E3)	-0.558
CORO7_P57737_691_IVWVCDGR (UniProt P57737)	0.154
CRIP1_P50238_56_TLTSGGHAEHEGKPYCNHPCYAAMFGPK (UniProt P50238)	-0.889
DDX56_Q9NY93_185_SLLCHLPR (UniProt Q9NY93)	0.556
DBNL_Q9UJU6_97_KGACASHVSTMASFLK (UniProt Q9UJU6)	-0.0713

Same assay, conditions: 50 µM; THP-1; incubation time: 4 h

Target	probe-labelled cysteine peptide fold change
DIP2B_Q9P265_1282_TCVVVAEERPR<|>DIP2C_Q9Y2E4_1263_TCVVVAEERPR (UniProt Q9Y2E4+Q9P265)	0.197
CTSH_P09668_272_TGIYSSTSCHK (UniProt P09668)	-0.279
DDX3X_O00571_128_WCDKSDEDDWSK (UniProt O00571)	-0.388
DLEC1_Q9Y238_256_LEDSCR (UniProt Q9Y238)	0.979
DOP1B_Q9Y3R5_70_LAQCLHPALPSGVHLK (UniProt Q9Y3R5)	0.136
DENND3_A2RUS2_1094_DTSTSFLAFQLLPEEEQLWAACAGR (UniProt A2RUS2)	-0.0979
DNMT1_P26358_580_HAQFVVEQVESYDEAGDSDEQPIFLTPCMR (UniProt P26358)	0.604
DCP1A_Q9NPI6_39_QHDPYITSIADLTGQVALYTFCPK (UniProt Q9NPI6)	0.205
DLGAP5_Q15398_129_YRPDMPCFLLSNQNAVK (UniProt Q15398)	-0.594
CRYL1_Q9Y2S2_141_QCIVAHPVNPPYYIPLVELVPHPETAPTTVDR (UniProt Q9Y2S2)	-0.0222
DHRS9_Q9BPW9_60_GFHVIAACLTESGSTALK (UniProt Q9BPW9)	0.197
DIAPH1_O60610_1227_AGCAVTSLLASELTK (UniProt O60610)	-0.221
DDX42_Q86XP3_333_ELEPGDGPIAVIVCPTR (UniProt Q86XP3)	0.0408
DUS3L_Q96G46_358_RHQCEDIFGVQLEGAFPDTMTK (UniProt Q96G46)	0.0134
CTR9_Q6PD62_196_TNPGCPAEVR (UniProt Q6PD62)	0.0417
DDX60L_Q5H9U9_502_CHVDEQSR (UniProt Q5H9U9)	-0.526
DHX37_Q8IY37_616_LCVVATNVAETSLTIPGIK (UniProt Q8IY37)	0.0989
DIDO1_Q9BTC0_455_CGAQAGIK (UniProt Q9BTC0)	-0.185
DPYSL2_Q16555_439_THNSSLEYNIFEGMECR (UniProt Q16555)	-0.109
CPNE2_Q96FN4_265_DSVPLEFECINPK (UniProt Q96FN4)	-0.165

Target	probe-labelled cysteine peptide fold change
CTSZ_Q9UBR2_179_ECHAIR (UniProt Q9UBR2)	0.567
DARS2_Q6PI48_202_MREYLCNLHGFVDIETPTLFKR (UniProt Q6PI48)	-0.129
CTNNBL1_Q8WYA6_370_VLDHAMIGPEGTDNCHK (UniProt Q8WYA6)	-0.103
CRYBG1_Q9Y4K1_581+609_EVQLPTCHSNEPEVVSVASCAPPQEEVLGNEHSHCTAELAAK (UniProt Q9Y4K1)	-0.813
DNAJB14_Q8TBM8_77_KPSGSGDQSKPNCTK (UniProt Q8TBM8)	-0.569
DOK3_Q7L591_133_LADCVSVLPADGESCPR (UniProt Q7L591)	0.00634
DPP8_Q6V1X1_611_LSSPEDDPTCK (UniProt Q6V1X1)	0.0507
CUL4B_Q13620_297_CWQNHCR (UniProt Q13620)	0.295
DCAF10_Q5QP82_213_TLSEAHEDCVNNIR (UniProt Q5QP82)	-0.0884
DNM1L_O00429_300_LLMHHIRDCLPELK (UniProt O00429)	-0.178
DMXL2_Q8TDJ6_62_HGNIQVSCVECSNQQGR (UniProt Q8TDJ6)	-0.593
DCTPP1_Q9H773_110_CRVDLPLAVLSK (UniProt Q9H773)	-0.184
DHX15_O43143_774_IAPQYYDMSNFPQCEAKR (UniProt O43143)	-0.211
DCLRE1C_Q96SD1_34_AYFLSHCHK (UniProt Q96SD1)	-0.0702
DCTN4_Q9UJW0_280_CEHNLSKPEFNPTSIK (UniProt Q9UJW0)	0.175
DHX30_Q7L2E3_286_LSTLTLLWPCPMTFVAK (UniProt Q7L2E3)	-0.944
CORO7_P57737_691_IVWVCDGR (UniProt P57737)	0.334
CRIP1_P50238_56_TLTSGGHAEHEGKPYCNHPCYAAMFGPK (UniProt P50238)	-1.02
DDX56_Q9NY93_185_SLLCHLPR (UniProt Q9NY93)	0.332
DBNL_Q9UJU6_97_KGACASHVSTMASFLK (UniProt Q9UJU6)	-0.568
